Assay results reported in the supplement of paper PMC10849652.
Targets with a hit are over-represented here; the source holds about 8,800 in all. About 0.5% of all pairs of compound and target were hits.

What was measured:
Experiment in all cases: log2 fold change, soluble protein after heating vs DMSO (PISA); higher = thermal stabilisation; K562 lysate, 10 uM; active = over 0.2 and 3.5 SD of the protein, either way, in both replicates (recomputed)
[1] = compound: CCCS(=O)(=O)Nc1ccc(F)c(C(=O)c2c[nH]c3ncc(-c4ccc(Cl)cc4)cc23)c1F [vemurafenib]
How it was run: (§1)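 K562 pellets were dounce-homogenised in PBS pH 7.4 with 1 mM MgCl2, and the crude extract at 1 mg/mL protein was treated with 10 μM compound for 30 min. Aliquots were heated for 3 min across 48°C-58°C, pooled, and brought to 0.5% NP-40 at 4°C; soluble protein was the supernatant after 21,000xg for 90 min. Soluble protein was quantified by TMTpro 16plex LC-MS/MS with channel sums equalised, and reported as log2 fold change in thermal stability against DMSO controls, with values from duplicates.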

[2] = compound: CCCS(=O)(=O)Nc1ccc(F)c(C(=O)c2c[nH]c3ncc(Cl)cc23)c1F
How it was run: as §1

[3] = compound: CCN(CCCOc1ccc2c(Nc3cc(CC(=O)Nc4cccc(F)c4)[nH]n3)ncnc2c1)CCOP(=O)(O)O [barasertib]
How it was run: as §1

[4] = compound: CC[C@@H]1C(=O)N(C)c2cnc(Nc3ccc(C(=O)NC4CCN(C)CC4)cc3OC)nc2N1C1CCCC1
How it was run: as §1

[5] = compound: CC[C@@H]1C(=O)N(C)c2cnc(Nc3ccc(C(=O)N[C@H]4CC[C@H](N5CCN(CC6CC6)CC5)CC4)cc3OC)nc2N1C(C)C [volasertib]
How it was run: as §1

[6] = compound: CCn1c(C(=O)N(C2CC2)C2CC2)cc2c3c(ncn3C)c(Nc3cc(C)n(C)n3)nc21
How it was run: as §1

[7] = compound: CCn1cc(-c2ccnc3[nH]c(-c4cccc(CN(C)C)c4)cc23)c(-c2ccc(NC(=O)N(C)C)cc2)n1
How it was run: as §1

[8] = compound: CN1CCC(CNc2ccc3ncc(-c4cccc(OC(F)(F)F)c4)n3n2)CC1
How it was run: as §1

[9] = compound: CN1CCN(CCOc2cc(OC3CCOCC3)c3c(Nc4c(Cl)ccc5c4OCO5)ncnc3c2)CC1 [saracatinib]
How it was run: as §1

[10] = compound: CN1CCN(c2nc(C3=C(c4c[nH]c5ccccc45)C(=O)NC3=O)c3ccccc3n2)CC1 [sotrastaurin]
How it was run: as §1

Measured: log2 fold change

C18orf32 (UniProt Q8TCD1)
UniProt Q8TCD1, sequence (Q8TCD1 whole entry, looked up): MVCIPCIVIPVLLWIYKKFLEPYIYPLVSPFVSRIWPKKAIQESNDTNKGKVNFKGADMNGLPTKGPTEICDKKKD
inactive: [1] 0.164 | [2] -0.044 | [3] -0.019 | [4] 0.125 | [5] 0.054 | [6] 0.054 | [7] -0.073 | [8] 0 | [9] 0.006 | [10] -0.112

C5orf51 (UniProt A6NDU8)
UniProt A6NDU8, sequence (A6NDU8 whole entry, looked up): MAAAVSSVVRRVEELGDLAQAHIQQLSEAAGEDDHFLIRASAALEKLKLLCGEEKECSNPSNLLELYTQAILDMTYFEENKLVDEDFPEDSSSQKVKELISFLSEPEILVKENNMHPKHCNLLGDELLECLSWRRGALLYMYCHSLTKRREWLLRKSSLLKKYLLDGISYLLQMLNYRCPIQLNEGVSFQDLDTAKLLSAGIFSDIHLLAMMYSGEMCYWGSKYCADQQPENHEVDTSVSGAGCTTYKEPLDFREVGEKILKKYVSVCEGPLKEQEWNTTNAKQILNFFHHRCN
inactive: [1] -0.002 | [2] 0.009 | [3] 0.046 | [4] -0.014 | [5] -0.029 | [6] 0.053 | [7] 0.036 | [8] -0.137 | [9] 0.016 | [10] 0.036

CALM2 (UniProt P0DP24)
active: [3] 0.564
inactive: [1] 0.028 | [2] 0.011 | [4] 0.038 | [5] 0.024 | [6] -0.079 | [7] -0.22 | [8] 0.237 | [9] 0.029 | [10] 0

CARD11 (UniProt Q9BXL7)
UniProt Q9BXL7, sequence (Q9BXL7 whole entry, looked up): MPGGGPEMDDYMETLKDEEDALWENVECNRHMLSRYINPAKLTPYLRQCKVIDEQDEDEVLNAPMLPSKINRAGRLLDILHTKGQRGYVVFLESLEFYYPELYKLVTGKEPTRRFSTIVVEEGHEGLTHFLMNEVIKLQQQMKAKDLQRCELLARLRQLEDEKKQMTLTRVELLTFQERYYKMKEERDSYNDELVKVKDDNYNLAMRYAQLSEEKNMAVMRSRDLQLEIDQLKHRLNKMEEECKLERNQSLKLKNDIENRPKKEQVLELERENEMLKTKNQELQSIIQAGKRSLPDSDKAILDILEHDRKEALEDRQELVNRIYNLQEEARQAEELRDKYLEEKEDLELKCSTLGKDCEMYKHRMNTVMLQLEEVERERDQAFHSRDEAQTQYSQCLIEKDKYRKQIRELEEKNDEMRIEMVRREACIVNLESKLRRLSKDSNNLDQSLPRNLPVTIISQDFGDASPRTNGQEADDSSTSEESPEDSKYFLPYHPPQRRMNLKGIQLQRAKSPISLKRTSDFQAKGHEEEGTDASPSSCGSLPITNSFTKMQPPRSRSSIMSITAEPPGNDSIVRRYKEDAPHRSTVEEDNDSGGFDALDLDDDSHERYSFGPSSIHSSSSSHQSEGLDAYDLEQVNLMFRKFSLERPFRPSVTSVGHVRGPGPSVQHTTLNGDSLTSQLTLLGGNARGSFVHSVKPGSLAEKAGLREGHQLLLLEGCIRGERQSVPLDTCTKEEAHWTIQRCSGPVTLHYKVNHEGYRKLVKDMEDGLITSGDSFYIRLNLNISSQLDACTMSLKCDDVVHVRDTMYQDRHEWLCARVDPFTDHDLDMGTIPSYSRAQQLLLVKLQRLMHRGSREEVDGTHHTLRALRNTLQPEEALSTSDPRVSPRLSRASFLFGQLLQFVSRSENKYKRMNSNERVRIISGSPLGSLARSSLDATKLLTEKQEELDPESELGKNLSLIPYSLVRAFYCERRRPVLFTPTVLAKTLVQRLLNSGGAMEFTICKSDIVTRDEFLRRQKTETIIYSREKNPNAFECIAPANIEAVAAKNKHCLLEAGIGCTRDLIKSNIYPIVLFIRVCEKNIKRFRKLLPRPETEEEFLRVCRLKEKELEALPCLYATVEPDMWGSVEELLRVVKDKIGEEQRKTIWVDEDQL
inactive: [1] 0.088 | [2] 0.012 | [3] -0.075 | [4] -0.087 | [5] -0.071 | [6] 0.082 | [7] -0.024 | [8] -0.014 | [9] 0.063 | [10] 0.002

CCAR2 (UniProt Q8N163)
UniProt Q8N163, sequence (Q8N163 whole entry, looked up): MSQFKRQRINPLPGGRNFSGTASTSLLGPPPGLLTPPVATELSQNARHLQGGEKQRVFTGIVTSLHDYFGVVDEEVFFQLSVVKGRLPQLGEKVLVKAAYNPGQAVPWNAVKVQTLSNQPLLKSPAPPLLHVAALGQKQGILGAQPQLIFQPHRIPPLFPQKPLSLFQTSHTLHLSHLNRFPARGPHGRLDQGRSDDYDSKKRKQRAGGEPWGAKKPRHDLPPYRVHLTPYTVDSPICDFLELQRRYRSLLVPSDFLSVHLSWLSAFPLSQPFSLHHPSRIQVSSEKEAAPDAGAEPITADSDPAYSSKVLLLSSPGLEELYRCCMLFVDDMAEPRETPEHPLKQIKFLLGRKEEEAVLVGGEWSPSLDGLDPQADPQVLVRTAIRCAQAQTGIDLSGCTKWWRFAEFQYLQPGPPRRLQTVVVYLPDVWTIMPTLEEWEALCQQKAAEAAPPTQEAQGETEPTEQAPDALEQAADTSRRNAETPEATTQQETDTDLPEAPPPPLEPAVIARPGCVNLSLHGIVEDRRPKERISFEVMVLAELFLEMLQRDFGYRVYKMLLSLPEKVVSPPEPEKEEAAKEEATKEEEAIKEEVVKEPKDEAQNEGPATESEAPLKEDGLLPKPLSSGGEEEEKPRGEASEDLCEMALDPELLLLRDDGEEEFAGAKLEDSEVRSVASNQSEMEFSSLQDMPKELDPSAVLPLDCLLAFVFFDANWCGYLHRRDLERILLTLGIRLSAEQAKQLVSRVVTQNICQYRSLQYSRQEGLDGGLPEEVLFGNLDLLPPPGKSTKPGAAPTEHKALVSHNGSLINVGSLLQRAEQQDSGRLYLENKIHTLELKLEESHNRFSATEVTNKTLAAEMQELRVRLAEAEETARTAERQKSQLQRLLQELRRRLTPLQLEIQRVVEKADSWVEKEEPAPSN
inactive: [1] -0.007 | [2] -0.004 | [3] -0.047 | [4] -0.01 | [5] -0.031 | [6] 0.01 | [7] -0.057 | [8] 0.032 | [9] -0.002 | [10] 0.007

CCDC47 (UniProt Q96A33)
UniProt Q96A33, sequence (Q96A33 whole entry, looked up): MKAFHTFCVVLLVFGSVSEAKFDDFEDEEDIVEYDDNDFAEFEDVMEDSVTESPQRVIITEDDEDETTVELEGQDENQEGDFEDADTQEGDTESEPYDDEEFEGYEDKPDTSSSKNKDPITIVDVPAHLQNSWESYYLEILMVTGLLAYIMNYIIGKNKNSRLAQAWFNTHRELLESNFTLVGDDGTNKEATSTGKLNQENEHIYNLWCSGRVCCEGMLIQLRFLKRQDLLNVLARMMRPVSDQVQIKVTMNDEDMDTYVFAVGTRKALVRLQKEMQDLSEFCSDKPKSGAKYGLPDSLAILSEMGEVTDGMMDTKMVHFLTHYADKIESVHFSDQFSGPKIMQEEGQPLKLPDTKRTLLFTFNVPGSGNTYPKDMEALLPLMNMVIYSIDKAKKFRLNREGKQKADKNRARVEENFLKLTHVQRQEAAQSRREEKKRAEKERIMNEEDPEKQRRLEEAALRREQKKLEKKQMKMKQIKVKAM
inactive: [1] 0.011 | [2] 0.032 | [3] 0.002 | [4] 0.024 | [5] 0.014 | [6] 0.018 | [7] -0.02 | [8] -0.09 | [9] -0.003 | [10] 0.007

CFDP1 (UniProt Q9UEE9)
active: [7] -0.311
inactive: [1] -0.02 | [2] -0.008 | [3] -0.066 | [4] 0.025 | [5] 0.039 | [6] -0.015 | [8] 0.105 | [9] -0.007 | [10] 0.024

BCR (UniProt P11274)
inactive: [1] 0.012 | [2] 0.043 | [3] -0.021 | [4] -0.062 | [5] -0.056 | [6] 0.015 | [7] -0.112 | [8] -0.029 | [9] 0.024 | [10] -0.018

CDKN1C (UniProt P49918)
UniProt P49918, sequence (P49918 whole entry, looked up): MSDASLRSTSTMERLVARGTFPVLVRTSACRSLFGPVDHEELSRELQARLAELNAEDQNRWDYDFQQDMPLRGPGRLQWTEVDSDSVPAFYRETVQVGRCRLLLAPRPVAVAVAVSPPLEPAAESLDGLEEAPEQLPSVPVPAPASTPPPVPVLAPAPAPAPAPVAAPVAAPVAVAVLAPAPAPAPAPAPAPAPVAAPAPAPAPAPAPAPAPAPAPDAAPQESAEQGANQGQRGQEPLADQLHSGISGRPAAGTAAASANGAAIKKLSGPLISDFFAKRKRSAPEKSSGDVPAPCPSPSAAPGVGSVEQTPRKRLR
inactive: [1] -0.275 | [2] -0.003 | [3] -0.041 | [4] 0.027 | [5] -0.066 | [6] 0.019 | [7] 0.073 | [8] 0.03 | [9] -0.14 | [10] -0.054

CDC42EP4 (UniProt Q9H3Q1)
inactive: [1] 0.01 | [2] -0.01 | [3] 0.013 | [4] 0.162 | [5] 0.013 | [6] -0.04 | [7] -0.021 | [8] 0.042 | [9] -0.064 | [10] -0.012

ATM (UniProt Q13315)
inactive: [1] -0.063 | [2] -0.004 | [3] 0.041 | [4] 0.005 | [5] -0.078 | [6] 0.021 | [7] -0.089 | [8] 0.071 | [9] -0.011 | [10] 0.032

ATG4A (UniProt Q8WYN0)
UniProt Q8WYN0, sequence (Q8WYN0 whole entry, looked up): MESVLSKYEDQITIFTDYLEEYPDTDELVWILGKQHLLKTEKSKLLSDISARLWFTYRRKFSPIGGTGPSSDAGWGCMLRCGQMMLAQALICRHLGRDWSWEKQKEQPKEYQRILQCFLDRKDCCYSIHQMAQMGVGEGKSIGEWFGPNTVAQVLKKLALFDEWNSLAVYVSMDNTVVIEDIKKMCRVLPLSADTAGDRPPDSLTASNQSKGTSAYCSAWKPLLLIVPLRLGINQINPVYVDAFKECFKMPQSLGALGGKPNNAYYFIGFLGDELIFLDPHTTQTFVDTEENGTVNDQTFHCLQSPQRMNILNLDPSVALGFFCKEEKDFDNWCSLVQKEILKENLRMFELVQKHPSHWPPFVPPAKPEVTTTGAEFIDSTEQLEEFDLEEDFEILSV
inactive: [1] -0.045 | [2] 0.033 | [3] 0.012 | [4] -0.047 | [5] -0.015 | [6] 0.008 | [7] 0.027 | [8] -0.045 | [9] 0.034 | [10] -0.043

CHCHD7 isoform 4 (UniProt Q9BUK0)
UniProt Q9BUK0, sequence (Q9BUK0 whole entry, looked up): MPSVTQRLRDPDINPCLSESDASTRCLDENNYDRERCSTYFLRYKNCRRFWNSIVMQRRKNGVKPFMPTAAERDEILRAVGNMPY
inactive: [1] 0.026 | [2] 0.06 | [3] -0.026 | [4] 0.073 | [5] -0.064 | [6] 0.021 | [8] 0.155 | [9] -0.021 | [10] 0.077
active: [7] -0.71

ATG13 isoform 2 (UniProt O75143)
inactive: [1] -0.05 | [2] 0.042 | [3] 0.024 | [4] 0.036 | [5] 0.007 | [6] 0.015 | [8] 0.077 | [9] 0.005 | [10] 0.053
active: [7] -0.281

CHCHD2 (UniProt Q9Y6H1)
inactive: [1] 0.076 | [2] -0.025 | [3] 0.011 | [4] 0.102 | [5] 0.086 | [6] 0.108 | [7] 0.16 | [8] -0.094 | [9] -0.011 | [10] 0.054

BUD23 isoform 3 (UniProt O43709)
active: [7] -0.341
inactive: [1] 0.01 | [2] 0.017 | [3] 0.038 | [4] -0.006 | [5] -0.029 | [6] -0.104 | [8] 0.193 | [9] 0.019 | [10] 0.017

CHAC2 (UniProt Q8WUX2)
UniProt Q8WUX2, sequence (Q8WUX2 whole entry, looked up): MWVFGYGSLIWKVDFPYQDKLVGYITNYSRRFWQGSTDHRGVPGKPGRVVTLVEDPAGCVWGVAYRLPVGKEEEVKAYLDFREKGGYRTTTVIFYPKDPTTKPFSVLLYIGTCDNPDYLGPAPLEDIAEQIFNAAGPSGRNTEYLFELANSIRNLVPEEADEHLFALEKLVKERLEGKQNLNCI
active: [7] 0.649
inactive: [1] -0.028 | [2] -0.004 | [3] -0.006 | [4] -0.044 | [5] 0.006 | [6] 0.02 | [8] -0.154 | [9] -0.018 | [10] -0.031

BCKDK (UniProt O14874)
inactive: [1] -0.036 | [2] 0.002 | [3] -0.028 | [4] 0.203 | [5] -0.037 | [6] 0.067 | [7] -0.033 | [8] 0.059 | [9] 0.031 | [10] 0.028

ATAD3B (UniProt Q5T9A4)
UniProt Q5T9A4, sequence (Q5T9A4 whole entry, looked up): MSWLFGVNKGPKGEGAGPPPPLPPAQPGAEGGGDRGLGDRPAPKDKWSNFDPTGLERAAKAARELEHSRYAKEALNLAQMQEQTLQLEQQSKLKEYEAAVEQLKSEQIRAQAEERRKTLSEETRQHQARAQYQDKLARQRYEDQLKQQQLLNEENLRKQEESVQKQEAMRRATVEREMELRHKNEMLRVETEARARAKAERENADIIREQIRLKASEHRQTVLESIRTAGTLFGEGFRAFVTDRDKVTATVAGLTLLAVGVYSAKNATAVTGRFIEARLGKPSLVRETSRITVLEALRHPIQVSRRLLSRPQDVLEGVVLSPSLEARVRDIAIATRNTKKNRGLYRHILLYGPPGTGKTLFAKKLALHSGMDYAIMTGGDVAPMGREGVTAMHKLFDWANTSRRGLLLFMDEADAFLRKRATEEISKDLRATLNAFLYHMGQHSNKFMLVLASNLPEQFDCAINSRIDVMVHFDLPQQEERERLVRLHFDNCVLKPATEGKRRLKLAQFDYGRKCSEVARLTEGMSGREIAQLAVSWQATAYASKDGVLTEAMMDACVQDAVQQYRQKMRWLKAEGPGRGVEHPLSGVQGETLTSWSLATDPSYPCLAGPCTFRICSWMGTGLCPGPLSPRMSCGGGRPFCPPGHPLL
inactive: [1] -0.022 | [2] 0.016 | [3] -0.007 | [4] -0.004 | [5] -0.019 | [6] 0.014 | [8] -0.205 | [9] -0.018 | [10] -0.013
active: [7] 0.383

CHD1L (UniProt Q86WJ1)
inactive: [1] 0.033 | [2] 0.011 | [3] 0.062 | [4] -0.029 | [5] -0.09 | [6] 0.024 | [7] -0.053 | [8] -0.054 | [9] 0 | [10] -0.001

CDK11B (UniProt P21127)
inactive: [1] 0.025 | [2] 0.002 | [3] 0.022 | [4] -0.087 | [5] -0.057 | [6] 0.029 | [7] -0.047 | [8] -0.048 | [9] -0.024 | [10] 0.01

CCDC186 (UniProt Q7Z3E2)
active: [7] 0.332
inactive: [1] -0.007 | [2] 0.069 | [3] -0.029 | [4] 0.069 | [5] 0.031 | [6] 0.019 | [8] -0.033 | [9] -0.003 | [10] -0.054

ATP9B (UniProt O43861)
inactive: [1] -0.046 | [2] 0.02 | [3] -0.024 | [4] -0.081 | [5] -0.051 | [6] -0.015 | [7] -0.07 | [8] 0.189 | [9] 0.046 | [10] -0.071

CBR1 (UniProt P16152)
UniProt P16152, sequence (P16152 whole entry, looked up): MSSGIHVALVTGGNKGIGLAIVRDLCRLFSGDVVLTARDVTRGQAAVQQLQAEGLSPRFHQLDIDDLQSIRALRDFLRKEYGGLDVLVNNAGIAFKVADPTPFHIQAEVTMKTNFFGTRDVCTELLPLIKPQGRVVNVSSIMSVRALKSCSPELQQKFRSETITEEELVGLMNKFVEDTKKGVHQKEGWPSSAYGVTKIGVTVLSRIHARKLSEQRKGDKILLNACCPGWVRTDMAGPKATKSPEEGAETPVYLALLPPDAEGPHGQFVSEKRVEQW
inactive: [1] -0.009 | [2] 0.011 | [3] -0.013 | [4] -0.019 | [5] 0.004 | [6] 0 | [7] -0.096 | [8] 0.077 | [9] 0.037 | [10] -0.047

CCDC22 (UniProt O60826)
inactive: [1] -0.054 | [2] 0.026 | [3] 0.052 | [4] -0.053 | [5] -0.013 | [6] 0.026 | [7] -0.027 | [8] -0.01 | [9] 0.01 | [10] 0.028

CAMLG (UniProt P49069)
active: [7] 0.257
inactive: [1] -0.027 | [2] 0 | [3] -0.021 | [4] 0.026 | [5] 0.002 | [6] -0.089 | [8] -0.04 | [9] -0.026 | [10] -0.002

CDC123 (UniProt O75794)
inactive: [1] -0.052 | [2] 0.014 | [3] 0.04 | [4] -0.12 | [5] -0.05 | [6] 0.032 | [7] 0.018 | [8] -0.021 | [9] 0.012 | [10] 0.013

CCT6A (UniProt P40227)
inactive: [1] -0.026 | [2] -0.005 | [3] -0.03 | [4] -0.006 | [5] 0.024 | [6] 0.011 | [7] -0.024 | [8] -0.002 | [9] -0.004 | [10] -0.001

CCNC (UniProt P24863)
inactive: [1] 0.22 | [2] 0.046 | [3] -0.026 | [4] -0.017 | [5] -0.079 | [6] 0.029 | [7] -0.211 | [8] 0.135 | [9] -0.001 | [10] -0.062

C18orf25 (UniProt Q96B23)
inactive: [1] -0.014 | [2] 0.014 | [3] 0.004 | [4] 0.1 | [5] -0.013 | [6] -0.059 | [7] -0.035 | [8] 0.015 | [9] -0.032 | [10] 0.009

BRD2 isoform 2 (UniProt P25440)
inactive: [1] 0.033 | [2] -0.153 | [3] -0.053 | [5] 0.369 | [6] 0.042 | [8] -0.066 | [9] -0.047 | [10] -0.1
active: [4] 0.548 | [7] 0.617

BRAF (UniProt P15056)
active: [1] 1.03 | [2] 0.765
inactive: [3] 0.012 | [4] -0.069 | [5] -0.044 | [6] -0.023 | [7] -0.11 | [8] 0.037 | [9] 0.017 | [10] -0.025

BOLA2 (UniProt Q9H3K6)
UniProt Q9H3K6, sequence (Q9H3K6 whole entry, looked up): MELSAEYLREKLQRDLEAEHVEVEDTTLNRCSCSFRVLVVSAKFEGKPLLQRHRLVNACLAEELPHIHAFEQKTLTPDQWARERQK
active: [7] 0.604
inactive: [1] -0.086 | [2] -0.043 | [3] 0.129 | [4] -0.068 | [5] 0.004 | [6] 0.067 | [8] -0.04 | [9] -0.033 | [10] -0.038

CALB2 (UniProt P22676)
inactive: [1] 0.064 | [2] 0.046 | [4] -0.036 | [5] 0.017 | [6] 0.023 | [7] -0.065 | [8] 0.066 | [9] -0.008 | [10] -0.061
active: [3] 0.375
